Experimental data as given in PubChem BioAssay (Tox21).
Results filed as inconclusive are left out. The source made the active and inactive calls. Unless noted, calls follow the shape of the dose curve; as a rule, active = well fitted curve in the direction sought with a large enough effect in the repeat runs; inconclusive = weak or mixed curves; inactive = no such curve, though single readings can be large; an effect the other way counts as inactive or inconclusive.

Experiments:
[1] = qHTS assay to identify small molecule agonists of the peroxisome proliferator-activated receptor delta (PPARd) signaling pathway - cell viability counter screen (AID 743211); also: nearly all actives have a fitted effect of over 55% in size
In short: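 qHTS cell viability: PPARd-bla HEK293H; 17 h cpd, 37C; CellTiter-Glo, luminescence at 30 min RT.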

[2] = target: Peroxisome proliferator-activated receptor delta (Homo sapiens) (UniProt Q03181); experiment: qHTS assay to identify small molecule agonists of the peroxisome proliferator-activated receptor delta (PPARd) signaling pathway (AID 743212; calls by dose curve)
In short: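 HEK293H UAS-bla reporter cells, human PPARd system; compounds delivered in DMSO after 5 h plating, then at 37 C. Beta-lactamase FRET read, 2 h RT substrate step.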

[3] = qHTS assay to identify small molecule antagonists of the peroxisome proliferator-activated receptor delta (PPARd) signaling pathway - cell viability counter screen (AID 743213); also: nearly all actives have a fitted effect of over 50% in size
In short: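 PPARd-bla HEK293H cells were treated with compounds plus agonist L165041 (300 nM final) for 17 h at 37 C. Viability was then read in the same wells by CellTiter-Glo luminescence after 30 min at room temperature.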

[4] = qHTS assay to identify small molecule agonists of the farnesoid-X-receptor (FXR) signaling pathway - cell viability counter screen (AID 743218); also: nearly all actives have a fitted effect of over 45% in size
In short: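 Parallel cytotoxicity test: compound-treated (16 h, 37 C) HEK 293T FXR-bla reporter cells were lysed with CellTiter-Glo and luminescence recorded.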

[5] = qHTS assay to identify small molecule antagonists of the farnesoid-X-receptor (FXR) signaling pathway - cell viability counter screen (AID 743221; active = well fitted cell-killing curve with a large enough effect in the repeat runs, not every such curve was filed as active; also: nearly all actives have a fitted effect of over 50% in size)
In short: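 After a 5 h settling period, FXR-bla HEK 293T cells receive compound and chenodeoxycholic acid (50 uM final) and incubate 16 h at 37 C; CellTiter-Glo luminescence, read after 30 min at room temperature, reports cell viability.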

[6] = target: Vitamin D3 receptor (Homo sapiens) (UniProt P11473); experiment: qHTS assay to identify small molecule agonists of the vitamin D receptor (VDR) signaling pathway (AID 743222; calls by dose curve)
In short: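 In VDR-bla cells, compound-induced beta-lactamase expression is quantified by FRET substrate fluorescence. Treatment lasts 16 h at 37C; substrate develops 2 h at room temperature.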

[7] = target: Bile acid receptor (Homo sapiens) (UniProt Q96RI1); experiment: qHTS assay to identify small molecule antagonists of the farnesoid-X-receptor (FXR) signaling pathway (AID 743217; active = well fitted inhibition curve with a large enough effect in the signal ratio in the repeat runs, not every such curve was filed as active; the % refers to the signal ratio)
In short: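 GeneBLAzer FXR-UAS-bla HEK 293T, CDCA-stimulated (50 uM final). Compound treatment 16 h, 37 °C. Detection: beta-lactamase cleavage of B/G FRET substrate, fluorescence.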

[8] = target: Bile acid receptor (Homo sapiens) (UniProt Q96RI1); experiment: qHTS assay to identify small molecule agonists of the farnesoid-X-receptor (FXR) signaling pathway (AID 743220; active = well fitted activation curve with a large enough effect in the signal ratio in the repeat runs, not every such curve was filed as active; the % refers to the signal ratio)
In short: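 Beta-lactamase reporter under UAS control in GeneBLAzer FXR HEK 293T cells (5000/well) measured with LiveBLAzer FRET substrate after 2 h at room temperature. Compound exposure lasted 16 h at 37C.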

[9] = target: Vitamin D3 receptor (Homo sapiens) (UniProt P11473); experiment: qHTS assay to identify small molecule antagonists of the vitamin D receptor (VDR) signaling pathway (AID 743223; active = well fitted inhibition curve with a large enough effect in the signal ratio in the repeat runs, not every such curve was filed as active; the % refers to the signal ratio)
In short: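 Reporter line VDR-bla; stimulus 1alpha,25-(OH)2 vitamin D3, 3 nM final; compound co-addition, 16 h 37C/5% CO2; LiveBLAzer B/G substrate 2 h RT; fluorescence intensity.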

[10] = target: Peroxisome proliferator-activated receptor delta (Homo sapiens) (UniProt Q03181); experiment: qHTS assay to identify small molecule antagonists of the peroxisome proliferator-activated receptor delta (PPARd) signaling pathway (AID 743215; active = well fitted inhibition curve with a large enough effect in the signal ratio in the repeat runs, not every such curve was filed as active; the % refers to the signal ratio;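 also: cells stimulated with agonist L165041 at 300 nM final during compound exposure; series mostly up to about 62 µM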)
In short: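 HEK293H UAS-bla, PPARd; agonist L165041 300 nM final with cpd in DMSO; 37 C 17 h; FRET substrate, RT 2 h; fluorescence intensity.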

Measured: Potency

Chain of Bile acid receptor (Homo sapiens) (Q96RI1 whole entry, looked up): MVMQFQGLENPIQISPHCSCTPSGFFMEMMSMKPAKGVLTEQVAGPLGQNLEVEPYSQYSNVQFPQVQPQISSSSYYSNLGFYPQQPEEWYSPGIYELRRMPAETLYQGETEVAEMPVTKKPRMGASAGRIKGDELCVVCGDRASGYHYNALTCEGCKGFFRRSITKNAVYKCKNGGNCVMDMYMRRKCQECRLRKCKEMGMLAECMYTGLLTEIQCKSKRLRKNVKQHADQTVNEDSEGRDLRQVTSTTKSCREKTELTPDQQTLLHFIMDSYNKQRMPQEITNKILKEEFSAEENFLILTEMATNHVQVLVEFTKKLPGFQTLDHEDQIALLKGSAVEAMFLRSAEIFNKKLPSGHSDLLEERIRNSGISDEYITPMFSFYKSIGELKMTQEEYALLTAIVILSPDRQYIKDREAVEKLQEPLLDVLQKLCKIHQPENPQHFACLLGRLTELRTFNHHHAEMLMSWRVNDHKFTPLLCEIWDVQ
Chain of Peroxisome proliferator-activated receptor delta (Homo sapiens) (Q03181 whole entry, looked up): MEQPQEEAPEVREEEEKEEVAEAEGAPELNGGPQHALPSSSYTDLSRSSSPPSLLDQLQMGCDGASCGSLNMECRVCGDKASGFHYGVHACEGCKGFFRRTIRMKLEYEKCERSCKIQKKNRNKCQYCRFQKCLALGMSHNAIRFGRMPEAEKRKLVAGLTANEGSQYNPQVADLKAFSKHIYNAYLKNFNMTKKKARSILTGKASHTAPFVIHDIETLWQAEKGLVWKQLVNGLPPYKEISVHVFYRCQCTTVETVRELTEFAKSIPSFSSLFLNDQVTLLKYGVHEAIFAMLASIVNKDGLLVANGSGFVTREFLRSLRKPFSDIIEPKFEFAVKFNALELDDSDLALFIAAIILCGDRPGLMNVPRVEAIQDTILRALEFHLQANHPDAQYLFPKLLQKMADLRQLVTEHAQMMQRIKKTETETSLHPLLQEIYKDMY
Chain of Vitamin D3 receptor (Homo sapiens) (P11473 whole entry, looked up): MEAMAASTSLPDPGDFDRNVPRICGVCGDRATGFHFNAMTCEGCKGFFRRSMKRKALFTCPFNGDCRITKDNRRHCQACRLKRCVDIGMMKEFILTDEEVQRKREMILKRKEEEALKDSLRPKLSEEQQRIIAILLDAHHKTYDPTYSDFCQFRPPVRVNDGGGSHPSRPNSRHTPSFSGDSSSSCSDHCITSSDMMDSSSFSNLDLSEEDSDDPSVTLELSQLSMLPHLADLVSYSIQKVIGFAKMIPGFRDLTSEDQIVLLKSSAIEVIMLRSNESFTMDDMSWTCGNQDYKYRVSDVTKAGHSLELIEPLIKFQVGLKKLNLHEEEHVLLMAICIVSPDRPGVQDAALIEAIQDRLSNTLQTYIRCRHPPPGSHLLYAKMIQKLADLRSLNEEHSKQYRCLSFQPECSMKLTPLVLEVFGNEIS

CCC/C(=N\OCC)C1=C(O)CC(CC(C)SCC)CC1=O (configuration not stated)
inactive: [1] | [2] | [3] | [4] | [5] | [6]

C=C(C)[C@@H]1CC=C(C=O)CC1
inactive: [1] | [2] | [3] | [7] | [8] | [6]

CCCCOC(=O)[C@@H](C)Oc1ccc(Oc2ccc(C#N)cc2F)cc1
inactive: [1] | [2] | [3] | [5] | [6] | [9]

O=C(NCO)NCO
inactive: [1] | [2] | [3] | [4] | [5] | [6]

CC1=NNC(=O)N(/N=C/c2cccnc2)C1
inactive: [1] | [2] | [3] | [10] | [6] | [9]

CCC1(c2ccccc2)C(=O)N=C(O)NC1=O (configuration not stated)
not listed: [5] | [7] | [8]
inactive: all other assays above

OCCSCSCCO
not listed: [6] | [7] | [8]
inactive: all other assays above

O=C1c2ccccc2C(=O)c2ccccc21
not listed: [6] | [7] | [8]
inactive: all other assays above

COC(=O)c1c(C(F)F)nc(C(F)(F)F)c(C2=NCCS2)c1CC(C)C
not listed: [4] | [7] | [8]
inactive: all other assays above

ClCCCN1CCN(c2cccc(Cl)c2)CC1
inactive: [1] | [2] | [3] | [10] | [5]

N#Cc1c(Cl)cccc1Cl
inactive: [1] | [2] | [3] | [10] | [5]

COP(=S)(OC)Oc1c(Cl)cc(C)cc1Cl
not listed: [6] | [7] | [8]
inactive: all other assays above

Clc1cccc(N2CCNCC2)c1
not listed: [9] | [10]
inactive: all other assays above

CCC(C)(C)c1cc(-n2nc3ccccc3n2)c(O)c(C(C)(C)CC)c1
not listed: [5] | [7] | [8]
inactive: all other assays above

C#CCN1C(=O)COc2cc(F)c(N3C(=O)C4=C(CCCC4)C3=O)cc21
not listed: [7] | [8]
inactive: all other assays above

C[C@]1(O)CC[C@H]2[C@@H]3CCC4=CC(=O)CC[C@]4(C)[C@@]3(F)[C@@H](O)C[C@@]21C
inactive: [1] | [2] | [3] | [7] | [8] | [5]

CCCCOC(=O)c1ccccc1C(=O)O
inactive: [1] | [2] | [3] | [7] | [4] | [8]

O=C(O)c1ccc2[nH]cc(CCCCN3CC=C(c4ccccc4)CC3)c2c1
not listed: [7] | [8]
inactive: all other assays above

CC(C1CC1)C(O)(Cn1cncn1)c1ccc(Cl)cc1 (configuration not stated)
inactive: [1] | [2] | [3] | [10] | [5]

NC(=O)O
not listed: [7] | [8]
inactive: all other assays above

O=C(Nc1ccccc1)c1ccccc1I
inactive: [1] | [2] | [3] | [4]

OC(c1ccc(F)cc1)(c1cncnc1)c1ccccc1Cl (configuration not stated)
inactive: [1] | [2] | [10] | [4] | [5]

CC(C)CC#N
not listed: [3]
inactive: all other assays above

CCN(CC)C(C)C(=O)c1ccccc1 (configuration not stated)
inactive: [1] | [2] | [10] | [4]

CCOC(=O)C(c1c(O)c2ccccc2oc1=O)c1c(O)c2ccccc2oc1=O
inactive: [1] | [2] | [10] | [4]

CC(COc1ccc(Oc2ccccc2)cc1)Oc1ccccn1 (configuration not stated)
not listed: [3] | [4]
inactive: all other assays above

C=CC1CC=CCC1 (configuration not stated)
not listed: [3] | [5] | [9]
inactive: all other assays above

CC(C)(C)C(=O)C(Oc1ccc(Cl)cc1)n1cncn1 (configuration not stated)
inactive: [1] | [2] | [10] | [4] | [5] | [6]

ClCC(Cl)(Cl)Cl
not listed: [3] | [4]
inactive: all other assays above

CC1=C(C(=O)O)N2C(=O)[C@@H](N)[C@H]2SC1
inactive: [1] | [2] | [10] | [4] | [5] | [9]

COc1ccc(C(=O)N2CCCC2=O)cc1
inactive: [1] | [2] | [10] | [4] | [5] | [9]

CNC(=O)Oc1c(C(C)(C)C)cc(C)cc1C(C)(C)C
not listed: [3]
inactive: all other assays above

Nc1c(Br)cc([N+](=O)[O-])cc1[N+](=O)[O-]
not listed: [3]
inactive: all other assays above

COP(=S)(OC)Oc1ccc(S(N)(=O)=O)cc1
not listed: [3] | [6]
inactive: all other assays above

CC(C(=O)c1ccccc1)N(C)C (configuration not stated)
inactive: [1] | [2] | [10] | [4] | [5]

CCOC(=O)C1(c2ccccc2)CCN(CCc2ccc(N)cc2)CC1
inactive: [1] | [2] | [10] | [4] | [5] | [9]

Cc1nc(N)nc(N)n1
inactive: [1] | [2] | [10] | [4] | [5] | [9]

[O]=[Cd]
inactive: [1] | [2] | [10] | [4] | [5]

CC(=O)[C@H]1CC[C@H]2[C@@H]3CC[C@H]4C[C@H](O)CC[C@]4(C)[C@H]3C(=O)C[C@]12C
not listed: [3] | [9]
inactive: all other assays above

COc1ncc(F)c2nc(S(=O)(=O)Nc3c(F)cccc3F)nn12
inactive: [1] | [2] | [10] | [4] | [5]

Cc1cc(C)nc(Nc2ccccc2)n1
not listed: [3] | [7] | [8]
inactive: all other assays above

O=c1oc2ccccc2c(O)c1C1CCCc2ccccc21 (configuration not stated)
not listed: [3] | [7] | [8]
inactive: all other assays above

CC(Cl)(Cl)[N+](=O)[O-]
not listed: [3] | [7] | [8]
inactive: all other assays above

CCSC(=O)N(CC)C1CCCCC1
not listed: [3] | [9]
inactive: all other assays above

CN1C(=S)CN=C(c2ccccc2)c2cc(Cl)ccc21
not listed: [3] | [6]
inactive: all other assays above

Clc1ccccc1N1CCNCC1
inactive: [1] | [2] | [10] | [4] | [5]

CC(=O)Nc1cc([As](=O)(O)O)ccc1O
not listed: [3] | [5] | [9]
inactive: all other assays above

COP(N)(=S)Oc1ccccc1C(=O)OC(C)C (configuration not stated)
inactive: [1] | [2] | [10] | [4] | [5] | [6]

CN1C[C@@H](NS(=O)(=O)N(C)C)C[C@@H]2c3cccc4c3c(cn4C)C[C@H]21
inactive: [1] | [2] | [10] | [4] | [6]

CCN(CC)C(=O)[C@@H]1C=C2c3cccc4[nH]cc(c34)C[C@H]2N(C)C1
inactive: [1] | [2] | [10] | [4] | [8] | [5]

CCN(CC)CCOC(=O)C(C)(c1ccccc1)c1ccccc1
inactive: [1] | [2] | [10] | [4] | [5]

CNC(=O)N(C)c1nc2ccccc2s1
not listed: [3] | [9]
inactive: all other assays above

O=C1CN=C(c2ccccc2)c2cc([N+](=O)[O-])ccc2N1
not listed: [3] | [7] | [8]
inactive: all other assays above

COc1cc(OC)nc(NC(=O)NS(=O)(=O)c2ncccc2C(=O)N(C)C)n1
not listed: [3] | [7] | [8]
inactive: all other assays above

COc1cc(OC)nc(Oc2cccc(Oc3nc(OC)cc(OC)n3)c2C(=O)O)n1
not listed: [3] | [6] | [7]
inactive: all other assays above

COC(=O)c1ccccc1S(=O)(=O)NC(=O)N(C)c1nc(C)nc(OC)n1
not listed: [3] | [6] | [9]
inactive: all other assays above

Nc1cc(Cl)ccc1O
inactive: [1] | [2] | [10] | [4] | [5] | [9]

CCC(=O)c1ccccc1
not listed: [3] | [5]
inactive: all other assays above

CC1CCC(=O)O1 (configuration not stated)
not listed: [3] | [7] | [8]
inactive: all other assays above

Fc1ccc(C2(Cn3cncn3)OC2c2ccccc2Cl)cc1 (configuration not stated)
inactive: [1] | [3] | [7] | [4] | [6]

OCCBr
not listed: [2] | [10]
inactive: all other assays above

CSc1nc(N=[N+]=[N-])nc(NC(C)C)n1
inactive: [1] | [2] | [4] | [5] | [9]

O=CNC(N1CCN(C(NC=O)C(Cl)(Cl)Cl)CC1)C(Cl)(Cl)Cl (configuration not stated)
inactive: [1] | [2] | [4] | [6] | [9]

O=C1OC(CCN2CCCCC2)OC1(c1ccccc1)c1ccccc1 (configuration not stated)
not listed: [2] | [8] | [10]
inactive: all other assays above

ClCCOCOCCCl
not listed: [2] | [10]
inactive: all other assays above

CC(C)(C)NCC(O)c1cc(Cl)c(N)c(Cl)c1 (configuration not stated)
not listed: [3] | [6] | [10]
inactive: all other assays above

COC(C)(C)C
inactive: [1] | [2] | [4] | [6] | [9]
